Screening data as filed in PubChem BioAssay.
12-LOX inh = ALOX12 (human) lipoxygenase inhibition. Potency, µM (highest dose often 108 µM), inactives show at the highest dose activity change, negative = inhibition, actives largely listed as inhibitors. hit rate 1.1% among 580,000. P18054. purified 12hLO, xylenol orange hydroperoxide absorbance; further: potency means the concentration at half of the fitted maximal effect
Target sequence (P18054 whole entry, looked up): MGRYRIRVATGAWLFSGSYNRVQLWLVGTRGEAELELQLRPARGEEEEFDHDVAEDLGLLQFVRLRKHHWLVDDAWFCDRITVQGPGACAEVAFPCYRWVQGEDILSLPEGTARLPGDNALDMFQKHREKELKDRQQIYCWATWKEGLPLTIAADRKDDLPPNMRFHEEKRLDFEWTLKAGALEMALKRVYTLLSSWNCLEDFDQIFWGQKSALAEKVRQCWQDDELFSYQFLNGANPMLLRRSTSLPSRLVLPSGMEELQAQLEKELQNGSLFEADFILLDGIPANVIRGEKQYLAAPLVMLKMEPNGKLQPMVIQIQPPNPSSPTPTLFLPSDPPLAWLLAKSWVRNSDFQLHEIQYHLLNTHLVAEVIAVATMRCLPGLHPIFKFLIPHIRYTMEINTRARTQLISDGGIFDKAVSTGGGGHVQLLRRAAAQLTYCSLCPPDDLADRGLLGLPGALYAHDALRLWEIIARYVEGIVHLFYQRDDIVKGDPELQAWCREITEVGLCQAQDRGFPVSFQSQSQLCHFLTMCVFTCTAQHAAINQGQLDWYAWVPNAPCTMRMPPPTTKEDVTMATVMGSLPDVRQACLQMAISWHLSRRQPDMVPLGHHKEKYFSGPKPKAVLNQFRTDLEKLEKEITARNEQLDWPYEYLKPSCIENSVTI
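Purified human 12hLO at 150 nM in 25 mM Hepes, 0.01% Triton X-100, pH 7.0, preincubated 15 min at room temperature with compound. Reaction started with 40 uM arachidonic acid, 30 min at room temperature. Hydroperoxide measured by Fe-xylenol orange, 573/405 nm absorbance ratio.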
DT40 TDP1 no CPT = qHTS for Inhibitors of human tyrosyl-DNA phosphodiesterase 1 (TDP1): qHTS in cells in absence of CPT; DT40 Tdp1-/- hTDP1 cells, no CPT, ATP luminescence, 48 h; Potency, µM (top dose mostly 46.2 µM), inactives show top-dose activity change, negative = growth inhibition, usual class: inhibitors; hit rate 15% among 420,000; AID 686978, 2013; further: potency means the concentration at half of the fitted maximal effect; nearly all actives have a fitted effect of over 55% in size
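Readout: luminescence from CellTiter-Glo after 30 min in the dark at RT. Cells: DT40 Tdp1-/- with stable hTDP1, 400/well. Exposure: compounds alone, ≥48 hr, 37 °C.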
TDP1 cell CPT = growth inhibition of DT40 Tdp1-/-;hTDP1 cells with camptothecin (screen for TDP1 inhibitors); chicken DT40 Tdp1-/-;hTDP1 cells + 20 nM CPT, ATP luminescence, 48 h; Potency, µM (series often up to 46.2 µM), inactives show at the top dose activity change, negative = growth inhibition, most hits filed as inhibitors; hit rate 12% among 420,000; further: potency means the concentration at half of the fitted maximal effect; nearly all actives have a fitted effect of over 55% in size
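Chicken DT40 Tdp1-/- cells complemented with human TDP1, 400 cells/well, exposed to compounds plus 20 nM camptothecin for at least 48 h at 37 C; viability read as ATP content by CellTiter-Glo luminescence.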
HT1080 IDH1KD tx = HT-1080 IDH1 knockdown cell toxicity (counter line) | HT-1080 IDH1 knockdown viability, ATP luminescence, 48 h | hit rate 2% among 360,000 | Potency, µM (top dose mostly 46.1 µM), for inactives: at the top dose activity, negative = toxicity, hits mostly cytotoxic;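 further: potency means the concentration at half of the fitted maximal effect; 0% = DMSO wells and -100% = cell-free medium wells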
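Luminescent ATP read-out (CellTiter-Glo, 10 min at room temperature) after 48 h compound exposure at 37 °C gave viability of IDH1-knockdown HT-1080 cells. Activity was normalised to DMSO and cell-free wells, then fitted as concentration-response curves.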
HT1080NT lethal = kills 2HG-producing HT-1080-NT fibrosarcoma cells. AID 686970. hit rate 1.6% among 360,000. HT-1080-NT fibrosarcoma viability, CellTiter-Glo ATP luminescence, 48 h. Potency, µM (doses to about 46.1 µM), without a hit: at the highest dose activity, negative = less viability, usual class: cytotoxic;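 further: NT is the 2HG producing partner of a matched IDH1 knockdown line; potency means the concentration at half of the fitted maximal effect; 0% = DMSO-treated cells and -100% = media-only wells without cells; nearly all actives have a fitted effect of over 55% in size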
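HT-1080-NT fibrosarcoma cells (2HG-overproducing), 750 cells/well in RPMI with 5% FBS, dosed after 2 h and incubated 48 h at 37C. CellTiter-Glo luminescence normalized to DMSO and no-cell wells; concentration-response curves fitted and classed.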
IL1B secr inh = inflammasome signaling inhibition, IL-1 beta readout. hit rate 4.7% among 360,000. activity change, % at 57.5 µM. AID 743279. THP-1 LPS/ATP IL-1B secretion, AlphaLISA, 16 h; hits give low values; in the data active means activity change below about -50%; inconclusive means mostly about -30% to -49%
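Secreted IL-1B measured by AlphaLISA bead assay after 16 h compound exposure of THP-1 cells; compounds (final up to 57.5 uM) added 1 h before LPS (250 ng/mL) and ATP (1.25 mM) stimulation; lower signal means less secretion.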
Starred values were filed as active, the others as inactive; ? = inconclusive; · = no result shown; [ ] = remark or other dose. The entries come from a sample that favours hits as a whole. Unless noted, the call rests on the fitted dose curve; in most records, active means well fitted curve in the direction sought with a large enough effect; inconclusive means small, poorly fitted or top-dose-only effect, or another doubt; inactive means no such curve, though single readings can be large; an effect the other way counts as inactive or inconclusive. Unless noted, on the % scale 0 is the no-effect control and ±100 the full control effect.

SMILES	12-LOX inh	DT40 TDP1 no CPT	TDP1 cell CPT	HT1080 IDH1KD tx	HT1080NT lethal	IL1B secr inh
O=S1(=O)CCOC[C@H](CC2CCCCC2)N1Cc1cccc(F)c1	7.3%	?	?	-1.4%	0.7%	-13.7
COc1ccc(Nc2ncnc3ccc(Br)cc23)cc1OC	·	?	18.4µM*	-10.4%	-15.9%	-14.1
Cc1cccc(N2CCN(C(=O)c3ccccc3OCc3c(C)noc3C)CC2)c1C	?	16.4µM*	18.4µM*	-0.2%	5.0%	?
COc1ccc(-c2nc(-c3ccccc3)c(-c3cc([N+](=O)[O-])ccc3C)[nH]2)cc1O	?	14.6µM*	?	?	?	-1.1
COC(=O)COc1ccc(-c2nccc(-c3ccc(Br)cc3)n2)cc1	6.2%	?	20.6µM*	25.7%	?	-2.9
COc1ccc(NC(=O)C2CCCN(S(=O)(=O)c3ccc4c(c3)CCCN4C(C)=O)C2)cc1Cl (stereo unspecified)	-7.9%	?	20.6µM*	5.7%	4.7%	27.2
O=c1n(-c2ccc(C(F)(F)F)cc2)nc2n1CCN(Cc1cccnc1)C2	5.6%[6.33 µM]	·	·	·	·	·
O=C(NCc1cccc(Cl)c1)c1cc(COc2ccc3ncccc3c2)on1	2.9%	20.6µM*	16.4µM*	-21.3%	-20.0%	?
CC(C)CC(NC(=O)OC(C)(C)C)c1cn([C@@H](Cc2cc3ccccc3[nH]2)C(=O)N2CCN(C(=O)OC(C)(C)C)CC2)nn1 (stereo partly specified)	-21.6%	18.4µM*	18.4µM*	-5.2%	-1.7%	?
CCNC(=O)N1CCN(CCCC(c2ccc(F)cc2)c2ccc(F)cc2)CC1	35.5µM*	18.4µM*	20.6µM*	?	16.4µM*	-11.6
CC(C)Oc1ccc(Cc2cnc(=S)[nH]c2N)cc1	35.5µM*	?	-25.6%	2.6%	3.4%	0.0
Cn1c(NCc2ccccc2F)nc2cc(-c3ccsc3)sc2c1=O	0.7%	23.1µM*	?	-26.2%	?	2.8
O=C(NC(c1ccccc1)c1ccccc1)c1cccs1	12.3%	·	·	·	·	·
CCCn1c(=N)n(CC(=O)OCC)c2ccccc21	3.8%	-1.1%	-6.6%	4.9%	10.0%	13.7
Nc1nnnn1/N=C/c1ccccc1	36.1%	?	1.9%	-12.6%	-3.2%	-15.3
O=C(Nc1ccc2oc(Cc3ccc(Cl)cc3)nc2c1)c1cccnc1	?	?	?	-12.4%	?	-67.5*
COc1cccc(C2(c3cccc(OC)c3)CC2C(=O)Nc2ccc(F)cc2)c1 (stereo unspecified)	-22.5%	-25.3%	0.7%	10.8%	5.7%	4.4
N#Cc1nc(-c2cccc3ccccc23)oc1N1CCN(c2ccccc2)CC1	-2.5%	·	·	·	·	·
CCn1cnc2cc(NS(=O)(=O)c3ccc(C)cc3)ccc21	-24.0%	?	?	-1.9%	4.9%	18.5
COc1ccccc1Cc1c(C2CCCCC2)nc2ccc(Br)cn12	?	6.51µM*	8.2µM*	?	?	0.0
Clc1nnc(N/N=C/c2ccccc2)c2ccccc12	-17.0%	?	?	?	?	-12.1
CC[n+]1c(/C=C/c2cc([N+](=O)[O-])ccc2O)ccc2ccccc21	?	23.1µM*	?	-14.5%	-22.3%	-15.4
O=C1COc2ccc(-c3ccsc3)nc2CN1Cc1ccccc1F	16.8%[176 µM]	·	·	·	·	·
COc1ccc(/C=N/NC(=O)c2ccc(COCC(F)(F)C(F)F)cc2)cc1	-14.5%	-2.1%	6.4%	-8.1%	4.4%	-11.8
Cc1ccc(-c2noc(-c3ccccc3NC(=O)C3CC(=O)N(c4ccccc4C)C3)n2)cc1 (stereo unspecified)	0.0%	23.1µM*	18.4µM*	·	·	·
SMILES	12-LOX inh	DT40 TDP1 no CPT	TDP1 cell CPT	HT1080 IDH1KD tx	HT1080NT lethal	IL1B secr inh
CCN1CCN(CCCNC(=O)Cn2c(-c3cccs3)cc3cc(F)ccc32)CC1	1.2%	?	?	·	·	·
Cc1ccc(CN(C)C(=O)CSc2nc3ccccc3o2)c(C)c1	-2.4%	·	·	·	·	·
O=C(CN1C(=O)c2cccc3cccc(c23)C1=O)N1CCN(Cc2ccc3c(c2)OCO3)CC1	-21.7%	18.4µM*	20.6µM*	2.4%	-3.3%	-6.4
C=CCn1c(O)c(N=NC(=S)Nc2cccc(OC)c2)c2ccccc21	7.9%	2.91µM*	3.26µM*	-26.1%	-15.4%	19.9
Cc1cnc(C)c(Nc2nc(C(N)Cc3ccccc3)cs2)n1 (stereo unspecified)	-3.4%	?	?	?	?	-17.6
COc1ccc(-c2ccnc(-c3ccncc3)n2)cc1	?	16.4µM*	?	-5.2%	-10.6%	15.8
O=C(NC1CCCCC1)C(c1cccnc1)N(C(=O)CCl)c1cccc(Cl)c1 (stereo unspecified)	?	2.06µM*	2.06µM*	1.84µM*	5.17µM*	-92.8*
CC1=C(C(=O)Nc2cccc(C(F)(F)F)c2)C2(CCCCCC2)OC1=O	-23.9%	?	16.4µM*	·	·	·
COc1ccc(-c2nc(CSCC(=O)N3CCc4ccccc4C3)c(C)o2)cc1OC	?	20.6µM*	?	-10.1%	-12.2%	?
CCOCCCNC(=S)Nc1cc(OCC)c(NC(=O)c2ccco2)cc1OCC	0.0%	-20.4%	-1.6%	3.0%	15.1%	8.4
CC1(C)Cc2c(sc3c2c2nc(Cc4ccccc4)nn2c(=O)n3CC(N)=O)CO1	-6.3%	·	·	·	·	·
Cc1noc([C@@H]2CN(Cc3ccc(Cl)cc3F)C[C@H]2CO)n1	26.0%	·	·	·	·	·
CCCCCN(C(=O)CCC(=O)OCC(=O)c1ccc(F)c(F)c1)c1c(N)n(CCCC)c(=O)[nH]c1=O	1.7%	3.6%	-12.8%	-1.7%	-0.5%	4.6
CC(=O)OC1(C(C)=O)CCC2C3CC(C(F)(F)F)C4=CC(=O)CCC4(C)C3CCC21C (stereo unspecified)	2.8%	13µM*	?	20.6µM*	18.4µM*	-94.4*
CC(C)(C)c1cc(C[C@@H]2C[C@H](NCc3ccccn3)C2(C)C)no1	82.0%[176 µM]	·	·	·	·	·
COc1cc(NC(=O)Nc2nc(C(N)Cc3ccc(C(F)(F)F)cc3)cs2)cc(OC)c1OC (stereo unspecified)	?	11.6µM*	11.6µM*	18.4µM*	20.6µM*	-29.8
